High-throughput results (PubChem BioAssay)
Hits are enriched below; roughly 7.5% of the tested compounds scored in any of these assays.
SMN2 splice up = enhancers of SMN2 splice variant expression | HEK293 SMN2-luciferase splicing reporter, luminescence, 30-36 h | Potency, µM (highest dose often 46.1 µM), inactives show at the top dose activity change, positive = activation, actives largely listed as activators | AID 1458 | 2.8% of 210,000 active; note: % of control where 0% means no effect; nearly all actives have a fitted effect of over 55% in size
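HEK293 cells carry an SMN2 minigene-luciferase reporter in which exon 7 inclusion puts luciferase in frame. Cells were seeded at 2000 cells/well, attached for 10-12 hours, then exposed to compounds for 30-36 hours at 37C before ONE-Glo luminescence.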
ELG1 genotox = induces genotoxicity in HEK293T cells with luciferase-tagged ELG1; HEK293T ELG1-luciferase reporter, luminescence, 16 h; Potency, µM (top dose mostly 46 µM), without a hit: top-dose activity change, positive = activation, usual class: activators; 1.3% of 330,000 active; note: % of control where 0% means no effect; nearly all actives have a fitted effect of over 60% in size
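16 hr compound incubation (37 °C, 5% CO2) of HEK293T cells carrying luciferase-tagged ELG1; luciferase then measured by ONE-Glo luminescence after 30 min at RT.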
FLuc counter = firefly luciferase modulation, counter-screen for miR-21 project; 6.9% of 360,000 active; Potency, µM (titrated, usually from 57.5 µM), for inactives: top-dose activity change, negative = inhibition, actives largely listed as inhibitors; P08659; purified FLuc, Km substrates, luminescence inhibition;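 note: plate controls were vehicle for no effect and reference inhibitor for full effect; nearly all actives have a fitted effect of over 55% in size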
Target sequence (P08659 whole entry, looked up): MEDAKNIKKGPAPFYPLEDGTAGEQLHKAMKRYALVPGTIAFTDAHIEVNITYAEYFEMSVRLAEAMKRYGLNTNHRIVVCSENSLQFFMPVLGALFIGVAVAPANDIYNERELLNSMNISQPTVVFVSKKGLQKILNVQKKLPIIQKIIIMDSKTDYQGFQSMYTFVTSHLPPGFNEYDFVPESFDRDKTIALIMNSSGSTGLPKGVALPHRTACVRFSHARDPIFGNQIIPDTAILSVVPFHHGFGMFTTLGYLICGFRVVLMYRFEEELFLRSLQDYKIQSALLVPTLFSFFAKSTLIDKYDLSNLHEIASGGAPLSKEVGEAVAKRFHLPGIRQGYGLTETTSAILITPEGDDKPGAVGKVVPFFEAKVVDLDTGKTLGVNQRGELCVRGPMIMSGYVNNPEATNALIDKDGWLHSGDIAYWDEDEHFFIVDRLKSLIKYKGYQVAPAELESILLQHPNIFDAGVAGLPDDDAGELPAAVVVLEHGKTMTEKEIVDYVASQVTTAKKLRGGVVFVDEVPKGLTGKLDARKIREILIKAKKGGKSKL
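Purified P. pyralis luciferase, 10 nM final, with Km-level 10 uM D-luciferin and 10 uM ATP in 50 mM Tris acetate pH 7.5, 10 mM Mg acetate, 0.01% Tween-20, 0.05% BSA; 6-point qHTS titration about 60 µM downward; luminescence read.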
Rab9 prom act = Rab9 promoter activation; Huh7 Rab9 promoter-luciferase reporter, luminescence, 24 h; Potency, µM (doses to about 9.22 µM), inactives show top-dose activation, negative = inhibition, usual class: activators; 2.8% of 320,000 active; note: % of control where 0% means no effect; nearly all actives have a fitted effect of over 60% in size
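Quantitative HTS format; Huh7 Rab9-luciferase reporter cells (1500/well) receive compound 2 h post-plating, incubate 24 h at 37 °C, then get luciferase reagent for 10 min before luminescence reading.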
Luc counter = counter-screen: inhibitors of Kinase-Glo firefly luciferase; Q27757; Kinase-Glo luciferase, ATP luminescence, 8 min; Potency, µM (series often up to 38.3 µM), without a hit: at the top dose activity change, negative = inhibition, actives largely listed as inhibitors; 0.28% of 200,000 active; note: % is set by controls: 0 for no effect and ±100 for the full control effect; nearly all actives have a fitted effect of over 60% in size
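Inhibition of Kinase-Glo luciferase light generation was assessed at 10 uM ATP in pH 7.2 imidazole buffer, with luminescence measured after eight minutes at ambient temperature.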
NPC1 prom act = NPC1 promoter activation | 2.4% of 320,000 active | Potency, µM (highest dose often 9.22 µM), for inactives: at the top dose activation, most hits filed as activators | AID 485313 | Huh7 NPC1 promoter luciferase reporter, 24 h; note: % of control where 0% means no effect; nearly all actives have a fitted effect of over 60% in size
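Compounds in DMSO were transferred onto Huh7 NPC1-luciferase reporter cells pre-incubated 2 h; after 24 h at 37 °C, Amplite reagent was dispensed and luminescence recorded 10 min later.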
* marks the source's active call; other numbers are inactive results; ? = inconclusive; · = no result shown; [ ] = remark or other dose. Calls come from the whole dose curve; as a rule, active = well fitted curve in the direction sought with a large enough effect; inconclusive = small, poorly fitted or top-dose-only effect, or another doubt; inactive = no such curve, though single readings can be large; an effect the other way counts as inactive or inconclusive. Potency is the fitted concentration of half-maximal effect.

SMILES | SMN2 splice up | ELG1 genotox | FLuc counter | Rab9 prom act | Luc counter | NPC1 prom act
O=C1Nc2ccccc2N=C(c2ccccc2)C1Br (configuration not stated) | · | 2% | -18% | 27% | 2% | 4%
COc1ccc2c(c1)O/C(=C\c1ccco1)C2=O | · | ? | 0.6µM* | 4µM* | · | 4.5µM*
Cc1c(Cl)cccc1Nc1nc(N)nc(CSc2ncccn2)n1 | 8% | 16µM* | ? | ? | 16% | 23%
CCN(CC(=O)NCc1ccc(Cl)cc1)C(=O)COc1ccc(Cl)cc1Br | · | 0% | 1% | -1% | · | -4%
Cc1ccc2nc(-c3ccc(Cl)c(NC(=O)COc4ccc(C(C)C)cc4)c3)oc2c1 | 17% | · | 11µM* | · | · | ·
O=C(Nc1ccc2c(c1)OCCO2)c1coc2ccccc2c1=O | 9% | ? | 0.76µM* | 10% | 8.9µM* | -1%
Cc1ccccc1CN1CCc2cc([N+](=O)[O-])ccc21 | · | -5% | -6% | -1% | · | -4%
COc1ccc(NC(=O)c2ccccc2NC(=O)CSc2ccc(C)cc2)cc1 | -15% | ? | 0% | ? | -1% | 20%
Cc1c(S(=O)(=O)N2CCOCC2)c(=O)n(C)c(=O)n1C | -9% | -10% | 8% | -3% | -3% | 0%
Cc1ccc2nc(CSc3nnc(NC(=O)C(C)C)s3)cc(=O)n2c1 | · | · | 3% | · | · | ·
COc1ccc2c(Cl)c(C(=O)NC3CCS(=O)(=O)C3)sc2c1 (configuration not stated) | 2% | 15% | -17% | 26% | 2% | ?
CN1CCc2cc(NC(=O)Nc3cccnc3)ccc21 | ? | · | · | ? | -2% | 9.2µM*
O=C(COC(=O)/C=C/c1ccc2c(c1)OCO2)Nc1ccccc1 | 0% | 6% | 21µM* | 4% | -7% | -10%
O=C(Nc1ccccc1F)N1CCc2ccccc2C1 | · | 18µM* | 15µM* | 2.8µM* | · | 1.3µM*
COc1ccc(Cl)cc1Nc1sc(C(=O)c2ccccc2)c(N)c1C(=O)Nc1ccccc1 | · | · | -3% | · | · | ·
CCOC(=O)c1cnc2c(ccc3ccccc32)c1Nc1ccc(OC)c(OC)c1 | -1% | · | -1% | · | · | ·
CC(=O)Nc1ccc2nc(CN3CCN(CC=C(C)C)C(CCO)C3)ccc2c1 (configuration not stated) | · | 1% | -2% | 1% | · | 10%
C[C@H](NC(=O)C1CCN(C(=O)[C@H](Cc2ccccc2)NC(=O)OC(C)(C)C)CC1)C(=O)O | · | 3% | 0% | -12% | · | -2%
COC(=O)c1sccc1NC(=O)Nc1ccc(C)cc1 | · | ? | 1.7µM* | -1% | · | 1%
CCN1C(=O)N/C(=C/c2cc(C)n(Cc3ccccc3)c2C)C1=O | 30% | 18% | 3.4µM* | ? | -1% | ?
CCS(=O)(=O)Nc1ccc(-c2nc3cccnc3s2)cc1 | · | ? | 1.7µM* | 0.71µM* | · | 0.79µM*
CC1CCc2nc3sc4c(c3c(N)c2C1)CCCC4 (configuration not stated) | ? | 3% | 3.8µM* | 25% | -4% | ?
Oc1cccc(/C=N/Nc2ncnc3c2ncn3Cc2ccccc2)c1 | 3% | 16% | 13µM* | 17% | 0% | 9%
COc1cc(C2NC(=O)NC(C)=C2[N+](=O)[O-])cc(OC)c1OC (configuration not stated) | · | 2% | -1% | -7% | · | -3%
CCOC(=O)c1ccc(N/C=C2/CCCC(C)C2=O)cc1 (configuration not stated) | ? | 4.1µM* | 5.4µM* | 2.5µM* | -12% | 3.2µM*
SMILES | SMN2 splice up | ELG1 genotox | FLuc counter | Rab9 prom act | Luc counter | NPC1 prom act
O=C(Nc1ccc(NC(=O)c2ccco2)cc1)c1ccc2c(c1)OCO2 | 12% | ? | 0% | 7% | ? | 4%
COc1cc(/C=C2/C(=O)N(c3ccccc3)N=C2C)ccc1OS(=O)(=O)c1ccccc1 | 8% | 3% | -16% | 1% | 1% | 1%
CCOc1ccc(-c2nc3cc(NC(=O)COc4cccc(C)c4)ccc3o2)cc1 | -5% | · | -13% | · | · | ·
C/C=C/c1ccc(OCCSc2nc(C)cc(=O)[nH]2)c(OC)c1 | 10% | ? | 13µM* | 9% | 14% | -7%
O=C(Nc1cccnc1)c1cc(-c2cccc(Cl)c2)on1 | 18% | 2% | -16% | 2% | · | -3%
Cc1noc(/C=C/c2ccco2)c1S(=O)(=O)N1CCC(C(=O)Nc2ccc(F)cc2F)CC1 | 4% | · | -7% | · | · | ·
Cn1c(Cc2ccccc2)nnc1SCC(=O)c1cccs1 | -19% | 4% | 0% | -1% | -4% | -2%
COc1cccc(C(=O)O/N=C(\N)c2ccc([N+](=O)[O-])cc2)c1OC | ? | ? | 11µM* | 10%[1.84 µM] | -4% | ?
CN1CCN(C(=S)c2ccc(-c3cccc([N+](=O)[O-])c3)o2)CC1 | · | 10µM* | 6.7µM* | 2.2µM* | · | 2.2µM*
Cc1ccc(N2CC(C)Cn3c2nc2c3c(=O)n(Cc3cccc(Cl)c3)c(=O)n2C)cc1 (configuration not stated) | · | · | -1% | · | · | ·
Oc1[nH]c2ccc(Br)cc2c1N=Nc1ccc(F)cc1 | · | 3% | 2% | -1% | · | 6%
CCc1ccc(-c2nc(SCC(=O)N(CCOC)c3c(N)n(Cc4ccccc4)c(=O)[nH]c3=O)n[nH]2)cc1 | · | 10% | 2.7µM* | 13% | · | 0%
Cc1ccc2c(COC(=O)c3ccccc3OC(F)F)cc(=O)oc2c1 | · | ? | 4.8µM* | 1% | · | 2%
COc1cccc2sc(Nc3nc(-c4ccncc4)cs3)nc12 | -5% | 6% | -15% | -7% | 0% | -30%
Cc1ccc(N=c2c([N+](=O)[O-])nn(-c3ccc(Cl)cc3)n2O)cc1C | 4% | -4% | -10% | 1.3µM* | -3% | 1.6µM*
Oc1ccc(-c2cn3c(n2)SCC3)cc1 | 9% | 17% | ? | 4% | -4% | 10%
Cc1ccc2c(c1)COc1c3ccc(C(=O)N4CCCCC4)cc3nn1-2 | · | ? | 3.8µM* | ? | · | 3.2µM*
CCN(CC)S(=O)(=O)c1ccc(C)c(C(=O)Oc2cccc(-c3cnc4ccccc4n3)c2)c1 | 18µM* | 15% | 0% | ? | 2% | ?
COc1cccc(/C=N/Nc2cc(-n3nc(C)cc3-c3ccccc3)ncn2)c1O | -107% | -11% | 13% | -44% | 2% | -32%
CCN(CC)S(=O)(=O)c1cccc(C(=O)Nc2ccccc2C(=O)Nc2ccc(OC)cc2)c1 | · | · | 8.5µM* | · | · | ·
CCN(CC)S(=O)(=O)c1ccc(C)c(NC(=O)/C=C/c2cccs2)c1 | -32% | -4% | ? | -1% | -2% | 0%
CC(C)c1ccc(NC(=O)c2csnn2)cc1 | ? | 1.2µM* | 2.1µM* | 1.8µM* | -16% | 1.6µM*
Cc1ccc2nc(N/N=C/c3ccco3)cc(C)c2c1 | · | 9% | 2.7µM* | 2.5µM* | -3% | 2.8µM*
COc1ccc(Oc2cnc3ccccc3n2)cc1 | 19% | -3% | -10% | 3.5µM* | 0% | ?
